Where a name gives a salt, the structure may show the parent alone. Read-outs that look alike come from different tables or passages of the source. The campaign covered roughly 5,300 compounds. About 130 (2.5%) showed an effect of 50% or more. This excerpt belongs to a sample that is enriched for strong results.
Test system: M. mycetomatis strain mm55
Details: primary screen, metabolic activity vs growth control, 96 h, 2 µM, inhibitor
[1] = Madurella mycetomatis metabolic activity at 2µM (%)

Row | Compound | % viability [%] | % viability [1] [%]
1 | Cc1ccc(NC2=CC(=O)c3sc(C)nc3C2=O)cc1 [ONC0003545, ryuvidine] | 94.75 | 
2 | O=C(O)COc1ccc(OCCNC[C@H](O)COc2ccccc2)cc1 [ONC0002275] | 78.74 | 
3 | O=C(O)[C@@H](c1ccc(OCc2ccc3ccccc3n2)cc1)C1CCCC1 [ONC0005557, veliflapon] | 76.74 | 
4 | C[N+]1(C)CCC(=C(c2ccccc2)c2ccccc2)CC1 [ONC0004508, diphemanil methylsulfate] | 48.99 | 
5 | c1ccc(NCc2ccc(CNc3ccccn3)cc2)nc1 [ONC0004550, wz 811] | 63.57 | 
6 | CS(=O)(=O)c1ccc(Oc2cc(F)cc(C#N)c2)c2c1[C@H](O)C(F)(F)C2 [ONC0001118, pt2385] | 47.48 | 
7 | COc1ccc(NS(=O)(=O)c2ccc(I)cc2)cc1N1CCN(C)CC1 [ONC0001661, sb258585] | 76.38 | 
8 | CCOC(=O)c1ccc(NC2CCCCC2)c(N)c1 [ONC0000320, ferrostatin1] | 39.11 | 
9 | Nc1nc(O)c2ncn(COC(CO)CO)c2n1 [ONC0003983, ganciclovir hydrate] | 92.25 | 
10 | c1cnc2cc3c(cc2n1)C1CNCC3C1 [ONC0004813, varenicline tartrate] | 83.4 | 
11 | CC(C)=CCC/C(C)=C/CC/C(C)=C/CCC(O)OC/C=C(\C)CCC=C(C)C (stereo not drawn) [ONC0000430, geranylfarnesylacetate gefarnate] | 66.04 | 
12 | Cc1nc2cc(-n3ncc(C(=O)c4cc5ccccc5[nH]4)c3N)ccc2[nH]1 [ONC0004455, ch5183284 debio1347] | 110.2 | 
13 | NS(=O)(=O)Nc1ncnc(OCCOc2ncc(Br)cn2)c1-c1ccc(Br)cc1 [ONC0002096, aprocitentan] | 65.83 | 
14 | COC(=O)[C@H]1[C@@H](C)[C@@H](OC)C=CO[C@@]2(C)Oc3c(C)c(O)c4c(O)c(cc(O)c4c3C2=O)NC(=O)/C(C)=C\C=C/[C@@H](C)[C@@H](O)[C@@H](C)[C@H](O)[C@@H]1C [ONC0003453, rifamycin sv sodium salt] | 53.39 | 
15 | Oc1cc2c(cc1O)C(Cc1cccc3ccccc13)NCC2 (stereo not drawn) [ONC0001928, ys49] | 88.3 | 
16 | CCNC(=O)N1CCN(CCCC(c2ccc(F)cc2)c2ccc(F)cc2)CC1 [ONC0003498, amperozidehcl] | 32.95 | 
17 | C[N+]1(C)C2CCC1CC(OC(=O)C(CO)c1ccccc1)C2 (stereo not drawn) [ONC0003986, methylatropine nitrate] | 73.02 | 
18 | O=C(NCc1cccc(O)c1)Nc1nc(-c2ccncc2)cs1 [ONC0005121, rki1447] |  | 69.4
19 | Nc1nc2nn[nH]c2c(=O)[nH]1 [ONC0002792, azaguanine8] | 265.7 | 
20 | c1ccc2sc(N3CCN(Cc4ccc5c(c4)OCO5)CC3)nc2c1 [ONC0000161, 214piperonylpiperazinylbenzothiazole] | 77.89 | 

Row | Compound | % viability [%] | % viability [1] [%]
21 | O=C(Nc1cc(C(F)(F)F)cc(C(F)(F)F)c1)c1cc(Cl)ccc1O [IKK2 inhibitor V (IMD-0354), IMD-0354] | 2.589 | 
22 | COc1ccc(S(=O)(=O)Nc2cc(Cl)cc(Cl)c2OC)cc1N1CCNCC1 [ONC0000041, sb399885] | 47.84 | 
23 | O=C(OOC(=O)c1ccccc1)c1ccccc1 [ONC0003111, benzoyl peroxide] | 80.87 | 
24 | N#Cc1ccc(N2NC3=C(CCc4cc(C(=O)O)ccc43)[C@@H]2C2CCCC2)cc1Cl [ONC0002131, pf03882845] | 78.15 | 
25 | CCCCOc1ccc(CC(=O)NO)cc1 [ONC0000683, bufexamac] | 91.55 | 
26 | CC(CN(C)C)CN1c2ccccc2Sc2ccccc21 (stereo not drawn) [ONC0003228, trimeprazine tartrate] |  | 94.09
27 | OCCCNc1cc(-c2ccnc(Nc3cccc(Cl)c3)n2)ccn1 [cgp60474] | 9.09 | 
28 | Ac-PHSCN-NH2 [ONC0000745, atn161 trifluoroacetate salt] | 72.86 | 
29 | CC1(C)Oc2ccc(C#N)cc2[C@H](N(Cc2ncc[nH]2)c2ccc(Cl)cc2)[C@H]1O [ONC0001872, bms191095] | 47.09 | 
30 | NS(=O)(=O)NCCNc1nonc1C(=NO)Nc1ccc(F)c(Br)c1 [ONC0005250, epacadostat incb024360] | 130.3 | 
31 | CCS(=O)(=O)N(C)[C@@H]1c2cc(C#N)ccc2OC(C)(C)[C@H]1O.CCS(=O)(=O)N(C)[C@H]1c2cc(C#N)ccc2OC(C)(C)[C@@H]1O [ONC0001571, chromanol] | 78.85 | 
32 | CC(C)(C)[C@@]1(O)CCN2C[C@@H]3c4ccccc4CCc4cccc(c43)[C@H]2C1 [ONC0002006, butaclamolhcl] | 90.12 | 
33 | Nc1nc2c(c(=O)[nH]1)NC(CNc1ccc(C(=O)N[C@@H](CCC(=O)O)C(=O)O)cc1)CN2 (stereo partly drawn) [ONC0005519, tetrahydrofolicacid] | 129.8 | 
34 | CCN(CC)c1ccc(C(=C2C=CC(=[N+](CC)CC)C=C2)c2ccccc2)cc1 [ONC0002765, brilliant green] | 123.8 | 
35 | C=C(Nc1ccc(OCC)cc1)Nc1ccc(OCC)cc1 [ONC0005342, phenacaine] | 118.6 | 
36 | CCCC[C@H](NC(C)=O)C(=O)N[C@H]1CC(=O)NCCCC[C@@H](C(=O)O)NC(=O)[C@H](Cc2c[nH]c3ccccc23)NC(=O)[C@H](CCCN=C(N)N)NC(=O)[C@@H](Cc2ccccc2)NC(=O)[C@H](Cc2cnc[nH]2)NC1=O [ONC0002156, bremelanotide acetate] | 73.73 | 
37 | CNC(=O)ON(C(C)=O)C(=O)NC [ONC0003740, caracemide] | 136.5 | 
38 | CC1=CC(=C(c2ccc(N)cc2)c2ccc(N)cc2)C=CC1=N [ONC0002809, basic fuchsin] | 79.53 | 
39 | CCC(O)(CC(N)=O)c1ccccc1 (stereo not drawn) [ONC0003599, 3hydroxy3phenylpentanamide] | 105.2 | 

— paper PMC12670160, “A drug-repurposing screen of FDA- and EMA-approved drugs identifies two NF-κB inhibitors active against eumycetoma” (Journal of Antimicrobial Chemotherapy, 2025)
